Molecules are shown by their SMILES. Results filed as inconclusive are left out. Where a call stands in place of a potency, no number is given. A number with no mark means an inactive call. Calls of active or inactive are those of the source. Calls follow the shape of the dose curve; as a rule, active = well fitted cell-killing curve with a large enough effect; inconclusive = small, poorly fitted or top-dose-only effect, or effect the other way; inactive = flat fitted curve, though single readings scatter. Where a SMILES comes first, the peptide text is derived from it. The star is where a group is joined. βNA = c1ccc2cc(N*)ccc2c1; Cbz = O=C(OCc1ccccc1)*

The subject of this experiment is C33A. Description: Primary qHTS to identify gynecologic anti-cancer compounds using libraries of approved drugs and bioactive compounds (AID 1345084). Also: nearly all actives have a fitted effect of over 55% in size. The settings on record: Gynecologic cancer cell panel viability, ATPlite luminescence, 48 h; series mostly up to 57.5 µM. Summed up:
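Measured: luminescence after ATPlite addition (15 min, RT). Exposure: 48 h, 37 C, 5% CO2.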
(In general: Quantitative high-throughput screening tests each substance at several concentrations.)
As to `C/C(=C\CCC1(C)C2CC3C(C2)C31C)C(=O)O` (centres undefined), the Potency entry was “inactive”.

`CCCC1=CC2=C(CO1)C(=O)C(C)(O)C(OC(=O)c1c(C)cc(OC)cc1O)C2` (centres undefined): the Potency entry is “inactive”.

`COc1cnc(-n2cnc(C)n2)c2[nH]cc(C(=O)C(=O)N3CCN(C(=O)c4ccccc4)CC3)c12`: the Potency result is “inactive”.

As for `CCCC/C=C\CCCCCc1cc(=O)c2ccccc2n1C`, the Potency entry is “inactive”.

Consider `CCN1CCN(C(=O)N[C@@H](C(=O)N[C@@H]2C(=O)N3[C@@H]2SC(C)(C)[C@@H]3C(=O)O)c2ccccc2)C(=O)C1=O`, for which the Potency result is “inactive”.

Take `C[C@@H]1O[C@@H](O[C@@H]2[C@@H](O)[C@H](O[C@H]3[C@H](O[C@H]4CC[C@@]5(C)C(CC[C@]6(C)C5CC=C5[C@@H]7CC(C)(C)CC[C@]7(C(=O)O[C@@H]7O[C@H](CO)[C@@H](O)[C@H](O)[C@H]7O)CC[C@]56C)C4(C)C)O[C@H](C(=O)O)[C@@H](O)[C@@H]3O)OC[C@H]2O)[C@H](O)[C@H](O)[C@H]1O` (some centres undefined): the activity change, negative = cytotoxicity is -13.9% [at 11.6 µM].

As for `COC(=O)C1=COC(O[C@@H]2O[C@H](CO)[C@@H](O)[C@H](O)[C@H]2O)/C(=C\COC(=O)/C=C/c2ccccc2)C1CC(=O)OCCc1ccc(O)cc1` (some centres undefined), the Potency result is “inactive”.

Take `C=CC(C)(O)CC/C=C(\C)C1CC=C(C)C(=O)O1` (centres undefined): the Potency result is “inactive”.

For `COc1cc(/C=C/C(=O)OC[C@H]2O[C@@H](OC3CC(C)=C(C(=O)O)C(C)(C)C3)[C@H](O)[C@@H](O)[C@@H]2O)cc(OC)c1O` (some centres undefined), the Potency entry is “inactive”.

As to `CC1(C)C[C@H](O)C[C@@]2(C)[C@H]1[C@H](O)C=C1COC(=O)[C@@]12O`, the Potency result was “inactive”.

`O=C(O)Cc1cn([C@@H]2O[C@H](CO)[C@@H](O)[C@H](O)[C@H]2O[C@@H]2O[C@H](CO)[C@@H](O)[C@H](O)[C@H]2O)c2ccccc12`: the Potency result is “inactive”.

With `C=C1CC[C@@]2(OC1)O[C@H]1CC3[C@@H]4CC=C5C[C@@H](O)C[C@@H](O[C@@H]6OC[C@H](O)[C@H](O)[C@H]6O[C@@H]6O[C@@H](C)[C@H](O)[C@@H](O)[C@H]6O)[C@]5(C)C4CC[C@]3(C)[C@H]1[C@@H]2C` (some centres undefined), the Potency result is “inactive”.

On to `CC(C)CC(NC(=O)OCc1ccccc1)C(=O)NC(CC(C)C)C(=O)NC(CCC(=O)O)C(=O)Nc1ccc2ccccc2c1` (stereo not drawn) (Cbz-Leu-Leu-Glu-βNA; configuration not given here), for which the Potency result is “inactive”.

Take `OC[C@@]1(O)CO[C@H](OC[C@H]2O[C@@H](OC(CCCCc3ccc(O)cc3)CCc3ccc(O)cc3)[C@H](O)[C@@H](O)[C@@H]2O)[C@@H]1O` (some centres undefined): the Potency entry was “inactive”.

Take `Nc1ccc(-n2nc(C(F)(F)F)cc2C(F)(F)F)cc1`: the Potency entry is “inactive”.

As for `C/C(=C\C(=O)C[C@@]12C(=O)O[C@]3(C)CC[C@H]1C[C@H]23)C(N)=O`, the Potency result was “inactive”.

For `Nc1ncnc2c1C(=O)N(c1ccc(C3CCC(CC(=O)O)CC3)cc1)CCO2` (centres undefined), the Potency result was “inactive”.

With `COC1OC(=O)C2=C1C1(C)CCCC(C)(C)C1CC2O` (centres undefined), the Potency result was “inactive”.

In the case of `C=C(CC/C=C(\C)C(=O)O)C1(O)CC=C(C)CC1` (centres undefined), the Potency result is “inactive”.

On to `CC(C)Oc1ccc(-c2nc(-c3cccc4c3CCC4NCCC(=O)O)no2)cc1C#N` (centres undefined), for which the Potency result was “inactive”.

Regarding `C=C1CC[C@@]2(OC1)O[C@H]1CC3[C@@H]4CC=C5C[C@H](O[C@H]6OC[C@@H](O)C(O)[C@@H]6O[C@@H]6O[C@@H](C)[C@H](O)[C@@H](O[C@@H]7O[C@H](CO)[C@@H](O)[C@H](O)[C@H]7O)[C@H]6O)C[C@@H](O)[C@]5(C)C4CC[C@]3(C)[C@H]1[C@@H]2C` (some centres undefined), the activity change, negative = cytotoxicity was 2.1% [at 11.6 µM].

In the case of `CC(C)c1cc2c(c(O)c1O)[C@@]13CCCC(C)(C)C1[C@@H](O)[C@@H]2OC3=O` (some centres undefined), the Potency entry was “inactive”.

`COc1cccc(C)c1C(=O)O[C@@H]1C[C@H](O[C@H]2[C@H](O)C[C@H](O[C@@H]3CCC[C@H]4[C@H]3C=C[C@@H]3CCCC/C=C/[C@H]5C=C(C(=O)O)[C@@H](C)C[C@@]56OC(=O)C(=C6O)OC(=O)[C@@]34C)O[C@@H]2C)O[C@H](C)[C@H]1O`: the activity change, negative = cytotoxicity is 10.8% [at 11.6 µM].

Take `CC(=O)OC1C(CO)OC(O[C@H]2[C@H](OC(=O)[C@]34CCC(C)(C)C[C@H]3C3=CCC5[C@@]6(C)CC[C@H](O[C@@H]7O[C@H](C(=O)O)[C@@H](O)[C@H](O[C@@H]8OC[C@@H](O)[C@H](O)[C@H]8O)[C@H]7O[C@@H]7O[C@H](CO)[C@H](O)[C@H](O)[C@H]7O)[C@@](C)(C=O)C6CC[C@@]5(C)[C@]3(C)C[C@H]4O)O[C@H](C)[C@H](OC3OC(C)C(OC4OCC(O)C(O)C4O)C(O)C3O)[C@@H]2O)C(O)C1O` (some centres undefined): the activity change, negative = cytotoxicity is 12.2% [at 6.55 µM].

In the case of `CC(C)=CCC/C(C)=C/CO[C@@H]1O[C@H](CO[C@@H]2O[C@@H](CO)[C@H](O)[C@H]2O)[C@@H](O)[C@H](O)[C@H]1O`, the Potency result was “inactive”.

On to `O=C(c1ccc(Cl)c([N+](=O)[O-])c1)N1CCN(c2ccccc2F)CC1`, for which the Potency entry was “inactive”.

In the case of `COc1cc(O)c2c(c1Cl)CC(C)OC2=O` (centres undefined), the Potency entry is “inactive”.

Turning to `CCCCNc1nc(N)c2[nH]c(=O)n(Cc3ccc(OCCN(C)C)nc3)c2n1`, the Potency result was “inactive”.

`CC(O)C(=O)/C=C/C=C/C(=O)OC1C=C2COC(=O)C2(O)C2(C)CCCC(C)(C)C12` (centres undefined): the Potency result was “inactive”.

For `CC1(C)CC[C@]2(C(=O)O)CC[C@]3(C)C(=CCC4[C@@]5(C)CC[C@H](O[C@@H]6O[C@H](C(=O)O)[C@@H](O)[C@H](O[C@@H]7O[C@H](CO)[C@H](O)[C@H](O)[C@H]7O)[C@H]6O[C@@H]6O[C@H](CO)[C@@H](O)[C@H](O)[C@H]6O)C(C)(C)C5CC[C@]43C)[C@@H]2C1` (some centres undefined), the activity change, negative = cytotoxicity is 4.15% [at 6.55 µM].

On to `CC(=O)OC(C)(C)/C=C/C(=O)[C@](C)(O)C1[C@H](O)C[C@@]2(C)[C@@H]3CC=C4[C@@H](C[C@H](O[C@@H]5O[C@H](CO)[C@@H](O)[C@H](O)[C@H]5O)C(=O)C4(C)C)[C@]3(C)C(=O)C[C@]12C` (some centres undefined), for which the Potency entry is “inactive”.

Take `CC1=CC(=O)CC(C)(C)[C@@]1(O)/C=C/C(C)O[C@@H]1O[C@H](CO)[C@@H](O)[C@H](O)[C@H]1O` (some centres undefined): the Potency result was “inactive”.

Consider `CC(C)C1NC(=O)C(CC2(O)c3ccccc3N3C(=O)C(Cc4ccccc4)NC32)NC1=O` (centres undefined), for which the Potency entry is “inactive”.

Turning to `OC[C@@]1(O)CO[C@H](OC[C@H]2O[C@@H](OC(CCCCc3ccc(O)cc3)CCc3ccc(O)cc3)[C@H](O[C@H]3OC[C@](O)(CO)[C@H]3O)[C@@H](O)[C@@H]2O)[C@@H]1O` (some centres undefined), the Potency result is “inactive”.

Take `COC(=O)c1c(CC=C(C)C)c(OC2OC(CO)C(O)C(O)C2O)c2ccccc2c1OC1OC(CO)C(O)C(O)C1O` (centres undefined): the Potency result is “inactive”.

For `C[C@]1(O)CC[C@@H]2C(C(=O)O)=CO[C@@H](O[C@@H]3O[C@H](COC(=O)/C=C/c4ccc(O)c(O)c4)[C@@H](O)[C@H](O)[C@H]3O)[C@@H]21`, the Potency result is “inactive”.

`CC(C)(O)C1CC=C(C(=O)OC[C@H]2O[C@@H](Oc3cc(C(=O)O)cc(O)c3O)[C@H](O)[C@@H](O)[C@@H]2O)CC1` (some centres undefined): the Potency result was “inactive”.

`COc1cc2c(cc1O)CC(O)(CO)C(CO)C2c1ccc(OC2OC(CO)C(O)C(O)C2O)c(OC)c1` (centres undefined): the Potency result was “inactive”.

For `O=C(O)CC/C=C\C[C@H]1CO[C@@H](c2ccccc2Cl)O[C@H]1c1ccccc1O`, the Potency entry is “inactive”.
